This is a sample that favours compounds with a hit; in the whole collection about 3.5% have one here.
mHTT-CaM PPI inh: inhibitors of human mutant huntingtin-calmodulin interaction | P42858 | AlphaScreen His-mHTT/GST-CaM binding, luminescence | inhibition, % at 15 µM | hit rate 3.6% among 190,000 | AID 1671202;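 note: 0% = both proteins with DMSO and 100% = one protein alone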
Pf apPOL block: Pf-apPOL DNA polymerase inhibition. hit rate 0.25% among 210,000. Recombinant Pf-apPOL, molecular beacon fluorescence, 1.5 h. inhibition, % at 10 µM
Active calls of the source: *; . = no result given. Cut-off read from the data, not from the text of the source: active = inhibition above about 50%; inactive = the rest.

SMILES	mHTT-CaM PPI inh	Pf apPOL block
CCOc1ccc(/C=C2\N=C(c3ccc([N+](=O)[O-])cc3)OC2=O)cc1	2	1
COC(=O)Nc1ccc(S(=O)(=O)Nc2cc(C(C)C)c(O)c(C(C)C)c2)cc1	56*	1
Cc1cccc(N2C(=O)c3ccc(C(=O)Nc4nccs4)cc3C2=O)c1C	22	1
Cc1cccc(CNC(=O)c2nn(C)c3c2CN(C(=O)Cc2ccccc2)CC3)c1	63*	11
CC1=NN(c2ccccc2)C(=O)/C1=C/c1ccc(N(C)C)cc1	42	-7
FC(F)(F)c1cc(-n2c(-c3cccnc3Oc3ccccc3)n[nH]c2=S)cc(C(F)(F)F)c1	.	-161
COc1cc(OC)c2c(-c3ccccc3)cc(=O)oc2c1C(CCN1CCCC1)c1ccc2c(c1)OCO2 (configuration not stated)	100*	-18
CCc1nc(C)nc(N2CCN(C(C)=O)CC2)c1Cc1ccc(C)cc1	-4	-1
COc1cccc(CN2CCc3nc(Nc4cc(OC)ccc4OC)ncc3C2)c1	15	-5
O=C(CCSc1ccc(Cl)cc1)N1CCN(c2ccc(F)cc2)CC1	15	-6
CSc1ccc(N2CC(c3nnc(NC(=O)c4cccc(Cl)c4)o3)CC2=O)cc1 (configuration not stated)	53*	-1
Cc1ccc(N(C)C(=O)C2CCN(c3ncnc4c3nc3n4CCCCC3)CC2)cc1C	56*	-1
c1ccc(Cn2cnnc2C2CCCN(Cc3ccccn3)C2)cc1 (configuration not stated)	94*	-26
Cc1cc(C)n(CC2CCN(C(=O)Cc3ccc(F)cc3)CC2)n1	-7	-15
CN(C)c1ccc(C(=O)N2CCC(CCOc3cccc(F)c3)CC2)cc1	15	-4
CCC(=O)N1CCc2c(c(C(=O)NCc3ccccc3)nn2C)C1	-6	-5
COc1cc(NS(=O)(=O)c2ccc([N+](=O)[O-])cc2)c(OC)cc1Br	26	-5
CCOC(=O)c1ccc(-n2c(C)ccc2C)cc1	.	-6
CCOc1ccc(N2C(=O)NC3CC2(C)Oc2ccc(Cl)cc23)cc1 (configuration not stated)	14	-3
Cc1ccc(-n2nc3c(c2NC(=O)c2ccco2)CSC3)cc1	33	-4
COc1cc(CN2CCN(c3cccc(C)c3C)CC2)cc(OC)c1OC	-5	0
O=C(O)c1ccnc(-c2cc(C(=O)O)ccn2)c1	.	-23
COc1cccc(OC)c1OCC(O)CN1CCN(c2ccccc2F)CC1 (configuration not stated)	5	-4
Cn1c(=S)sc2ccccc21	-7	4
CCc1[nH]nc2c1C(c1ccccc1[N+](=O)[O-])C(C#N)=C(N)O2 (configuration not stated)	11	9
SMILES	mHTT-CaM PPI inh	Pf apPOL block
CC(=O)N1CCc2sc(C(=O)N3CCN(c4ccccc4F)CC3)cc2C1	33	2
COc1ccc(-n2nc3c(c2NC(=O)/C=C/c2cc(OC)c(OC)c(OC)c2)CSC3)cc1	34	-7
CCOc1cc(C(Nc2ccccn2)c2ccc3cccnc3c2O)ccc1O (configuration not stated)	100*	-12
CCCCN1CCN(C(=O)C2CCN(c3cnn(C)c(=O)c3)CC2)CC1	-22	-6
O=C1c2cccnc2C(=O)N1c1cccc(C(F)(F)F)c1	13	-5
CC(C)N1C(=O)C(C)(C(=O)Nc2cccc(Cl)c2)Oc2cccnc21 (configuration not stated)	-7	-1
Cc1cc(C(=O)NC2CCCC2)nc2cc(-c3cccs3)nn12	-18	-6
CCN(CC)C(=O)CNC(=O)c1nn(-c2ccc(OC)c(OC)c2)c(=O)c2ccccc12	9	-8
COc1ccc(/C=C2\C(=O)Nc3ccc(Cl)cc32)cc1OC	74*	-11
O=C(Nc1cccc(-c2nc3ccccc3o2)c1)c1ccc(NC(=O)c2ccc([N+](=O)[O-])o2)cc1	2	-12
Cc1ccsc1C=C1C(=O)c2ccccc2C1=O	50*	-3
C=CCn1c(=N)n(CC(=O)c2ccc(Cl)c(Cl)c2)c2ccccc21	-46	-4
COc1ccc(C2C3=C(CC(C)(C)CC3=O)Nc3nc(-c4ccc(O)cc4)nn32)cc1 (configuration not stated)	50*	2
O=C(c1cccn2c(=O)c3cc(Cl)ccc3nc12)N1CCc2ccccc2C1	62*	-3
Cc1nc2c(C(=O)NCc3ccco3)cnn2c(C)c1Cc1cccc(Br)c1	51*	-7
COc1ccc(S(=O)(=O)NC2CCCCCC2)cc1OC	-9	2
O=[N+]([O-])c1cc(C(F)(F)F)cc([N+](=O)[O-])c1Sc1nnnn1-c1ccccc1	100*	4
Cc1cc(O)c(CN2CCN(CCO)CC2)c2c1C(=O)C(=Cc1ccccc1)O2	14	-12
CC(C)(C)[C@H]1CCC(=O)N([C@H](CSc2ccccc2)Cc2ccccc2)CC1	6	-6
CCc1ccc(CNC(=O)CCC(=O)N2CC3CCCN3c3ccccc32)cc1 (configuration not stated)	55*	-2
COc1cccc(OC)c1C(=O)Oc1ccc2c(c1)OC(=Cc1ccco1)C2=O	-1	-5

Screening results deposited in PubChem by University of Kansas High Throughput Screening Laboratory.
